Hits are enriched below; roughly 18% of the tested compounds scored in any of these assays.
TDP1 cell CPT = DT40-hTDP1 cell growth loss with CPT. chicken DT40 Tdp1-/-;hTDP1 cells + 20 nM CPT, ATP luminescence, 48 h. Potency, µM (highest dose often 46.2 µM), inactives show at the highest dose activity change, negative = growth inhibition, actives largely listed as inhibitors. 420,000 tested, 12% active. AID 686979; note: potency is the fitted concentration of half-maximal effect; % is set by controls: 0 for no effect and ±100 for the full control effect; nearly all actives have a fitted effect of over 55% in size
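Chicken DT40 Tdp1-/- cells stably complemented with human TDP1 were seeded at 400 cells/well in medium containing 20 nM camptothecin, exposed to pin-transferred compounds, and grown at 37 °C for at least 48 hr. Viability was read as ATP luminescence.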
IL-1B inflam inh = blocks inflammasome-driven IL-1 beta release; THP-1 LPS/ATP IL-1B secretion, AlphaLISA, 16 h; stronger effect = lower value; activity change, % at 57.5 µM; 360,000 tested, 4.7% active; AID 743279; in the data active = activity change below about -50%; inconclusive = mostly about -30% to -49%; note: % is set by controls: 0 for no effect and ±100 for the full control effect
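THP-1 cells pretreated 1 hr with compounds (up to 57.5 uM final), then stimulated with LPS (250 ng/mL final) plus ATP (1.25 mM final); secreted IL-1B measured by AlphaLISA after 16 hr, decreased signal indicating inhibition.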
TGFb SMAD3 inh = inhibitors of TGF-b signaling. HepG2 CAGA-GFP TGF-b/SMAD3 reporter, GFP fluorescence, 18 h; TGF-beta stimulated, 500 pg/mL final. Potency, µM (series often up to 46.1 µM), without a hit: top-dose activity, negative = inhibition, usual class: inhibitors. 410,000 tested, 1.2% active. AID 588855; note: potency is the fitted concentration of half-maximal effect; % is set by controls: 0 for no effect and ±100 for the full control effect; nearly all actives have a fitted effect of over 65% in size
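TGF-beta reporter screen: HEPG2 CAGA-GFP, 1% FBS, 500 pg/mL TGF-beta final, 18 h; per-cell GFP summed per well; curves fitted and categorized by class.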
TDP1 inh = blocks human tyrosyl-DNA phosphodiesterase 1; Q9NUW8; recombinant TDP1, AlphaScreen DNA substrate cleavage; Potency, µM (series often up to 130 µM), for inactives: at the top dose activity change, negative = inhibition, actives largely listed as inhibitors; 350,000 tested, 0.28% active; note: potency is the fitted concentration of half-maximal effect; % is set by controls: 0 for no effect and ±100 for the full control effect; nearly all actives have a fitted effect of over 40% in size
Target sequence (Q9NUW8 whole entry, looked up): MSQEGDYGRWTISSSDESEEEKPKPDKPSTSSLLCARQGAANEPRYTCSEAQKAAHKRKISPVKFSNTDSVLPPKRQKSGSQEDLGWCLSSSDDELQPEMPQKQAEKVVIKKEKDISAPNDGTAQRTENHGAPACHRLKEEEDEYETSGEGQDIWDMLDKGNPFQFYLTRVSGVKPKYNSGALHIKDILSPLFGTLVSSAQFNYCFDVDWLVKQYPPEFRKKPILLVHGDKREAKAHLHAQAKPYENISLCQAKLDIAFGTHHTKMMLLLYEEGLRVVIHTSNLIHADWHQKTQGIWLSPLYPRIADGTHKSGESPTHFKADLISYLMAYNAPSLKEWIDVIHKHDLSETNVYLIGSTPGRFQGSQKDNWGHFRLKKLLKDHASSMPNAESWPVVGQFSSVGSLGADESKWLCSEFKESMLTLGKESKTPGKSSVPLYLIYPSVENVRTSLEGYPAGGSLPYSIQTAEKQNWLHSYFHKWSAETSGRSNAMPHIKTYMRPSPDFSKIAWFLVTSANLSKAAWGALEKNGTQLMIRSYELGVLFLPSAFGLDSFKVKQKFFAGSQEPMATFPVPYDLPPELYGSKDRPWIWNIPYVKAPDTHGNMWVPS
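AlphaScreen read-out: signal falls as enzyme removes the 3' tyrosine-FITC from a 5'-biotinylated DNA oligo (15 nM, 5 min, RT). Enzyme was E. coli-made recombinant Tdp1 at 1 nM, exposed to compound for 15 min beforehand; beads 10 ug/ml, 10 min.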
HepG2 viability = HepG2 cytotoxicity, counter-screen for TGF-b inhibitors. HepG2 CAGA-GFP viability, ATP luminescence, 18 h. Potency, µM (doses to about 46.1 µM), inactives show at the top dose activity change, negative = cytotoxicity, usual class: cytotoxic. 410,000 tested, 0.76% active. AID 588856; note: potency is the fitted concentration of half-maximal effect
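HepG2 CAGA-GFP cells (1000/well, DMEM with 1% FBS) received compound, then TGF-beta at 500 pg/mL final, and were incubated 18 hours at 37 degrees C. Viability was read by CellTiter-Glo luminescence. Media-only wells were set as complete cell-killing and DMSO as no toxicity.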
DT40 TDP1 no CPT = qHTS for Inhibitors of human tyrosyl-DNA phosphodiesterase 1 (TDP1): qHTS in cells in absence of CPT. Potency, µM (titrated, usually from 46.2 µM), without a hit: at the highest dose activity change, negative = growth inhibition, usual class: inhibitors. DT40 Tdp1-/- hTDP1 cells, no CPT, ATP luminescence, 48 h. 420,000 tested, 15% active. AID 686978, 2013; note: potency is the fitted concentration of half-maximal effect; % is set by controls: 0 for no effect and ±100 for the full control effect; nearly all actives have a fitted effect of over 55% in size
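Camptothecin absent (DMSO only). Human TDP1-complemented DT40 knockout cells, 400 cells/well, 37 °C for minimum 48 hr; ATP measured via CellTiter-Glo, 30 min dark incubation, luminescence.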
Numbers without * were called inactive; ? = inconclusive; · = not tested or not shown; [ ] = dose if it differs, or a comment. Unless noted, calls come from the whole dose curve; as a rule, active = well fitted curve in the direction sought with a large enough effect; inconclusive = small, poorly fitted or top-dose-only effect, or another doubt; inactive = no such curve, though single readings can be large; an effect the other way counts as inactive or inconclusive.

SMILES	TDP1 cell CPT	IL-1B inflam inh	TGFb SMAD3 inh	TDP1 inh	HepG2 viability	DT40 TDP1 no CPT
CSCCC(NS(=O)(=O)c1cccs1)C(=O)Nc1ccc(C)c(Cl)c1 (configuration not stated)	-3%	·	-1%	8%	-14%	-29%
COc1ccc(NC(=S)Nc2ccc(F)cc2)cc1	?	-13	-15%	1%	-1%	26µM*
O=C(CN1CCN(Cc2ccc3c(c2)OCO3)CC1)Nc1cc(S(=O)(=O)N2CCCC2)ccc1Cl	?	-3	?	4%	1%	16µM*
CCCCC(c1nc2ccccc2[nH]1)n1c(-c2ccccc2)nc2cc(C)c(C)cc21 (configuration not stated)	15µM*	0	3%	·	-27%	23µM*
COc1cccc(C(C)(O)c2nc(-c3ccc4ccccc4c3)cs2)c1 (configuration not stated)	?	28	?	·	-9%	?
CC1(C)Cc2ccccc2-c2nc(NCCCO)n(-c3ccccc3)c(=O)c21	23µM*	-8	0%	1%	-32%	15µM*
O=C(CN1CCN(c2ccccn2)CC1)Nc1cccc(S(=O)(=O)N2CCCC2)c1	?	2	-7%	1%	-8%	16µM*
Nc1ccc(C(=O)OCCCc2nc3ccccc3[nH]2)cc1	-6%	-7	5%	6%	10µM*	-30%
CC1CCN(C(=O)c2c(NC(=O)c3ccccc3F)sc3c2CCC(C(C)(C)C)C3)CC1 (configuration not stated)	-7%	·	-8%	·	-4%	3%
COc1cccc(CNc2nc3cc(-c4ccccc4C)sc3c(=O)n2C)c1	21µM*	-8	?	·	-22%	23µM*
CCCc1nnc(NC(=O)CCC(=O)N2CCN(Cc3ccc(C)cc3C)CC2)s1	-22%	10	?	1%	-22%	8.2µM*
Cc1ccc(SC[C@H](Cc2ccccc2)N2CCN(CCc3ccccc3)CCC2=O)cc1	?	-17	-19%	4%	-46%	?
COc1ccc(N(C)S(=O)(=O)c2cccc(C(=O)NC3CCCC3)c2)cc1	?	?	-1%	1%	-22%	?
CCOc1cc(CNC(=O)c2ccc(NC(=O)c3nsc4ccccc34)cc2)ccc1OC	?	·	1%	5%	-15%	?
CC1=NN(C(=O)c2ccc(Cn3cc(Br)c([N+](=O)[O-])n3)o2)C(O)(C(F)(F)F)C1 (configuration not stated)	3.3µM*	-10	?	6%	-51%	2.6µM*
Cc1cccc(-c2noc(-c3ccc(N4CCOCC4)c([N+](=O)[O-])c3)n2)c1	?	·	0%	9%	2%	18µM*
CC(=O)c1ccc(-c2cnc3c(NC=O)cc(-c4cccc(C(=O)N(C)C)c4)cn23)cc1	5.2µM*	9	-4%	·	-7%	7.3µM*
CN(C)c1ccc(C(=S)N2CCN(c3ccc([N+](=O)[O-])cc3)CC2)cc1	15µM*	-22	-28%	-3%	-7%	21µM*
CC1(C)CC(=O)c2c(O)cc(OCC(=O)NCCc3ccc(S(N)(=O)=O)cc3)cc2O1	-15%	14	3%	·	-11%	-27%
COc1cc(C)c(NC(=O)c2cc(C3CC3)nc3c2cnn3C(C)C)cc1OC	?	-13	0%	0%	-22%	16µM*
COc1ccc(-c2ccc(OC)c(C3C4C=CCC(C)C4C(=O)N3Cc3ccccc3)c2)cc1 (configuration not stated)	·	·	-2%	9%	-2%	·
O=C(Cn1c(SCC(=O)Nc2ccc(F)cc2)nc2ccccc21)NCc1ccc(Cl)cc1	?	·	13µM*	4%	-98%	13µM*
Cc1ccc(Cl)c(NC(=O)CSc2cccc[n+]2[O-])c1Cl	-2%	-8	22%	1%	7%	-3%
O=C(Nc1ccccc1)OCCNC(=O)c1cccc(Br)c1	0%	20	22%	·	-9%	-25%
COc1c(C)cc(C(=O)C2CCCN(Cc3ccc(Oc4ncccn4)cc3)C2)cc1C (configuration not stated)	?	-11	-21%	-5%	-27%	15µM*
SMILES	TDP1 cell CPT	IL-1B inflam inh	TGFb SMAD3 inh	TDP1 inh	HepG2 viability	DT40 TDP1 no CPT
O=C1C2CCCCC2C(=O)N1c1cccc(OS(=O)(=O)c2ccccc2)c1 (configuration not stated)	1%	15	-2%	-3%	-22%	-5%
Cc1cc(C(C)(C)C)cc(S(=O)(=O)NCCc2ccncc2)c1C	?	-8	-2%	·	-30%	?
OC1(c2cccnc2)CCN(Cc2ccc3c(c2)CN(Cc2cccc(F)c2F)CCO3)CC1	0%[9.04 µM]	·	·	·	·	?
CCCN(CCC)C(=O)CC(c1ccccc1)c1cc(C)ccc1O (configuration not stated)	?	-57*	?	5%	-42%	?
CNC[C@@H](Cc1ccccc1)NC[C@@H](CC1CCCCC1)NCCCc1ccccc1	8.2µM*	-101*	?	·	13µM*	9.2µM*
O=C(O)c1ccc(Cl)c(Cl)c1	·	·	·	8%	·	·
COc1ccc(/C=N/Nc2cc(C)nc3c(C)cccc23)cc1	?	?	?	3%	13µM*	21µM*
O=C(Nc1ccc(F)cc1)c1ccc(Cn2nc(N3CCN(c4ccccc4)CC3)ccc2=O)o1	?	·	?	8%	-38%	?
O=C(Cn1cc(SCc2ccc(Br)cc2)c2ccccc21)N1CCCCC1	?	·	?	-3%	-32%	16µM*
Cc1cc(C)n(C(=O)N(c2ccccc2)c2ccccc2)n1	?	52	4%	·	9%	?
Cc1cccc(CNC(=O)c2c3n(c(C)cc2=O)-c2ccccc2SC(c2sccc2C)C3)n1 (configuration not stated)	-5%[9.04 µM]	·	·	·	·	-13%
CC(NC(=O)COc1cccnc1[N+](=O)[O-])c1ccc(Cl)cc1 (configuration not stated)	-24%	0	-20%	0%	5%	-18%
COc1ccc(N=C2NC(=O)/C(=C/c3ccc(O)c(OC)c3)S2)cc1	?	-67*	0%	2%	-1%	?
CN1CCc2c(sc3nc(SCC(N)=O)n(-c4ccc(Cl)cc4)c(=O)c23)C1	?	10	0%	·	-20%	23µM*

Screens (PubChem BioAssay)
